Here are results for 46 sequences from the supplement of paper PMC10338343.

The test system of test [1] is MILI (PIWIL2) piRISC loaded with L1MC piRNA (26 nt). Description: pre-steady-state target cleavage rate (min^-1); guide: L1MC piRNA 5'p-UAACUAAAUACUAUGCAAGCUGUAGG; higher = faster piRNA-guided slicing of the target. In short, it runs like this:
(§1)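 Reactions were run for 0–8 or 0–960 min at 33 °C in HEPES–potassium acetate buffer, combining 1 nM active affinity-purified piRISC with one synthetic guide, […] transcribed, DNA-blocked target RNA library and, in some cases, 500 nM GTSF1 partner protein. Sequencing of uncleaved targets followed, with normalisation to depth and to weakly complementary targets. Three trials were pooled, k3 was capped at 0.0001 min^-1, and the pre-steady-state cleavage rate was taken from a burst-and-steady-state fit.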

Test [2] deals with EfPiwi piRISC loaded with L1MC piRNA (26 nt). Briefly: pre-steady-state target cleavage rate (min^-1); auxiliary factor: 500 nM Ephydatia muelleri Gtsf1; guide: L1MC piRNA 5'p-UAACUAAAUACUAUGCAAGCUGUAGG; MIWI and MILI are mouse PIWI proteins and EfPiwi is from a freshwater sponge; tags in brackets are library labels; higher = faster piRNA-guided slicing of the target. Summed up: as §1
Setting [3] is: auxiliary factor: 500 nM mouse GTSF1.
Setting [4] is: auxiliary factor: none (no GTSF1).

± gives the standard deviation.

Consider UCCUGGAUGAGCUUGCAUAGUAUUUAGGUUA, for which the results for the “pre-steady-state target cleavage rate” value in test [1] (setting [3]), in test [1] (setting [4]) and in test [2] were 0.195 ± 0.028, 0.0044 ± 0.0031 and 0.0031 ± 0.002, respectively.
The matching figures for UCCUGGAUCACCUUGCAUACUAUUUAGUUA: 0.0453 ± 0.011, 0.00336 ± 0.0028 and 0.00341 ± 0.0028.
For UCCUGGUUCAGCUAGCAUAGUAUUUAGUUA, in that order: 0.239 ± 0.026, 0.0116 ± 0.0027 and 0.0263 ± 0.0083.
For UCCUGGAACAGGUUGGAUAGUAUUUAGUUA, in that order: 0.164 ± 0.02, 0.00851 ± 0.0024 and 0.00375 ± 0.0014.
For UCCUCGUACAGCUUGCAUUGUAUUUAGUUA, the entries for the “pre-steady-state target cleavage rate” value in test [1] (setting [3]), in test [1] (setting [4]) and in test [2] were 0.223 ± 0.011, 0.00719 ± 0.0021 and 0.0163 ± 0.004, respectively.
The matching figures for UCCUGCUACAGCAUGCAUAGUAUUUUGUUA: 0.167 ± 0.029, 0.00333 ± 0.0032 and 0.00422 ± 0.002.
Turning to UCCUCCUUCAGCAUGCAUAGUAUUUAGUUA, the “pre-steady-state target cleavage rate” value is 0.265 ± 0.017 in test [1] (setting [3]), 0.00701 ± 0.0018 in test [1] (setting [4]) and 0.0621 ± 0.018 in test [2].
For UCCUCCUACAGCUUGGCAUAGUAUUUAGUUA, in that order: 0.338 ± 0.057, 0.00447 ± 0.0021 and 0.0133 ± 0.0047.
For UCCUCCUGACAGCUUGCAUAGUAUUUAGUUA, in that order: 0.217 ± 0.018, 0.00896 ± 0.0026 and 0.0255 ± 0.008.
The matching figures for UCCUCCUACAAGCUUGCAUAGUAUUUAGUUA: 0.222 ± 0.016, 0.00894 ± 0.0024 and 0.0104 ± 0.0039.
With UCCUGGAACAGCUUGCUUUGUAUUUAGUUA, the “pre-steady-state target cleavage rate” value in test [1] (setting [3]) is 0.182 ± 0.019; in test [1] (setting [4]) it was 0.0038 ± 0.0025; in test [2], 0.00396 ± 0.0025.
For UCCUGGUACAGCUUGUCAUAGUAUUUAGUUA, in that order: 0.19 ± 0.018, 0.0068 ± 0.003 and 0.00651 ± 0.0024.
The matching figures for UCCUCCUACAGCUAGCAUAGUAUUUAGUUA: 0.27 ± 0.019, 0.00812 ± 0.0022 and 0.0119 ± 0.0038.
For UCCUGGAUCAGCUUGCAUAGUAUUUGGUUA, in that order: 0.245 ± 0.018, 0.0139 ± 0.003 and 0.00498 ± 0.002.
As to UCCUCCUACUGCUUGCUUAGUAUUUAGUUA, the “pre-steady-state target cleavage rate” value in test [1] (setting [3]) was found to be 0.234 ± 0.015; in test [1] (setting [4]), 0.00718 ± 0.0021; in test [2], 0.0504 ± 0.015.
For UCCUCCUACAGCUAGCAUAGUAUAUAGUUA, in that order: 0.192 ± 0.03, 0.00339 ± 0.0026 and 0.00495 ± 0.0026.
For “UCCUGGAUGUGCUUGCAUAGUAUUUAGUUC [g2:g20:cont:t1C]”, in that order: 0.12 ± 0.013, 0.00589 ± 0.0026 and 0.0175 ± 0.0048.
The matching figures for UCCUCCUACAGUCUUGCAUAGUAUUUAGUUA: 0.252 ± 0.018, 0.00736 ± 0.0023 and 0.0171 ± 0.006.
Consider UCCUGCUACAGCUUCCUUAGUAUUUAGUUA, for which the entries for the “pre-steady-state target cleavage rate” value in test [1] (setting [3]), in test [1] (setting [4]) and in test [2] were 0.251 ± 0.025, 0.00547 ± 0.0019 and 0.00425 ± 0.0019, respectively.
The matching figures for UCCUGGAUGAGCUUGCAUUGUAUUUAGUAA: 0.127 ± 0.021, 0.00311 ± 0.0025 and 0.00311 ± 0.0025.
With UCCUCCUUCUGCUUGCAUAGUAUUUAGUUA, the “pre-steady-state target cleavage rate” value in test [1] (setting [3]) was determined as 0.269 ± 0.018; in test [1] (setting [4]) it was 0.00966 ± 0.002; in test [2], 0.11 ± 0.028.
For UCCUGGAAUCAGCUUGCAUAGUAUUUAGUUA, in that order: 0.278 ± 0.021, 0.016 ± 0.0034 and 0.0198 ± 0.0068.
As to UCCUGGUACAGGUUGCAUUGUAUUUAGUUA, the entries for the “pre-steady-state target cleavage rate” value in test [1] (setting [3]), in test [1] (setting [4]) and in test [2] were 0.175 ± 0.023, 0.0117 ± 0.0031 and 0.0047 ± 0.0018, respectively.
Regarding UCCUGGAUCAGCAAGCAUAGUAUUUAGUUA, the figures for the “pre-steady-state target cleavage rate” value in test [1] (setting [3]), in test [1] (setting [4]) and in test [2] were 0.231 ± 0.021, 0.00449 ± 0.0021 and 0.0107 ± 0.0038, respectively.
For UCCUGGAUGUCCUUGCAUAGUAUUUAGUA, in that order: 0.0747 ± 0.012, 0.00356 ± 0.0024 and 0.00759 ± 0.0039.
For UCCUGGAUGACCUUGCAAAGUAUUUAGUUA, in that order: 0.0397 ± 0.011, 0.00372 ± 0.0031 and 0.00391 ± 0.0037.
The matching figures for UCCUGCAACACCUUGCAUAGUAUUUAGUUA: 0.192 ± 0.026, 0.00568 ± 0.0027 and 0.0123 ± 0.0034.
With UCCUGGAUCAGCUUGCAUAGUAUUUUGUUA, the “pre-steady-state target cleavage rate” value in test [1] (setting [3]) was 0.144 ± 0.019; in test [1] (setting [4]) it was 0.00819 ± 0.0028; in test [2] it was 0.0125 ± 0.0042.
On to UCCUGGAUGUGCUUGCAUAGUAUUUAGUUUA, for which the “pre-steady-state target cleavage rate” value in test [1] (setting [3]) amounted to 0.141 ± 0.015; in test [1] (setting [4]) it was 0.00735 ± 0.0032; in test [2], 0.00801 ± 0.0032.
The matching figures for UCCUGGAUCAGCUUGCAUAGUAUUAAGUUA: 0.262 ± 0.026, 0.00729 ± 0.0019 and 0.0323 ± 0.0094.
The matching figures for UCCUGGAAGAGCAUGCAUAGUAUUUAGUUA: 0.196 ± 0.015, 0.00911 ± 0.0029 and 0.0132 ± 0.004.
The matching figures for UCCUCCUACACCUUGCAUAGUAAUUAGUUA: 0.196 ± 0.031, 0.00304 ± 0.0027 and 0.0071 ± 0.0031.
As to UCCUCCUACAGACUUGCAUAGUAUUUAGUUA, the “pre-steady-state target cleavage rate” value in test [1] (setting [3]) is 0.253 ± 0.02; in test [1] (setting [4]), 0.00669 ± 0.0021; in test [2], 0.017 ± 0.006.
For UCCUCCAACAGCUUGCAUAGUAUUUAGUUA, in that order: 0.329 ± 0.017, 0.00861 ± 0.0027 and 0.113 ± 0.032.
The matching figures for UCCUGCUACACGAUGCAUAGUAUUUAGUUA: 0.241 ± 0.022, 0.00624 ± 0.0023 and 0.00905 ± 0.0024.
The matching figures for UCCUGCUACAGCUUGCAUAGUGUUUAGUUA: 0.197 ± 0.02, 0.00436 ± 0.0027 and 0.0065 ± 0.0019.
With UCCUGGAUCAGCUUGCAUAAUAUUUAGUUA, the “pre-steady-state target cleavage rate” value turned out to be 0.253 ± 0.031 in test [1] (setting [3]), 0.00396 ± 0.0026 in test [1] (setting [4]) and 0.0108 ± 0.0031 in test [2].
For UCCUCCUACAGCAUGCAAAGUAUUUAGUUA, the “pre-steady-state target cleavage rate” value turned out to be 0.161 ± 0.015 in test [1] (setting [3]), 0.00732 ± 0.0021 in test [1] (setting [4]) and 0.0492 ± 0.017 in test [2].
The matching figures for UCCUGGUACAGCUUGCAUAGUAGUUAGUUA: 0.2 ± 0.034, 0.00513 ± 0.0028 and 0.00515 ± 0.0021.
The matching figures for UCCUGGAUGAGCUUGCAUUGUAUUUAGUUA: 0.139 ± 0.013, 0.00846 ± 0.0023 and 0.00376 ± 0.0029.
For UCCUGGAUGAGCUAUGCAUAGUAUUUAGUUA, in that order: 0.202 ± 0.013, 0.0126 ± 0.0025 and 0.0256 ± 0.0076.
Regarding UCCUGGAACAGGUUGCAUUGUAUUUAGUUA, the “pre-steady-state target cleavage rate” value is 0.157 ± 0.014 in test [1] (setting [3]), 0.00837 ± 0.0019 in test [1] (setting [4]) and 0.00526 ± 0.0019 in test [2].
The matching figures for UCCUGGAUGAGAUUGCAUAGUAUUUAGUUA: 0.153 ± 0.014, 0.011 ± 0.0024 and 0.00463 ± 0.0025.
For UCCUGGUACAGCUUGCAUAGUAUUUUCUAA, in that order: 0.0489 ± 0.017, 0.00383 ± 0.0034 and 0.0055 ± 0.0029.
For UCCUCCUCCAGCUUGCAUAGUAUUUAGUUA, in that order: 0.265 ± 0.019, 0.00605 ± 0.0026 and 0.194 ± 0.056.
UCCUGGAUGUCCUUGCAUAGUGUUUAGUUA: the “pre-steady-state target cleavage rate” value was determined as 0.0572 ± 0.012 in test [1] (setting [3]), 0.00445 ± 0.0025 in test [1] (setting [4]) and 0.00951 ± 0.0035 in test [2].
